KCNQ2 pot – KCNQ2 (rat) channel potentiation; CHO-K1 KCNQ2, FluxOR thallium flux fluorescence; stronger effect = higher value; AID 2239; B-score at 10 µM; 310,000 tested, 0.54% active; O88943;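 active means fluorescence ratio B-score at least 3 SD of library B-scores, with initial fluorescence B-score within 3 of them, cut at about 5.3 in these data; same plate scores as AID 2156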;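 further: B-score of peak minus minimum over baseline fluorescence ratio after K+ and Tl+ stimulus; positive B-score means potentiation of KCNQ2 with more thallium influx and brighter signal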
KCNQ2 block – blocks the rat KCNQ2 potassium channel; O88943; CHO-K1 KCNQ2, FluxOR thallium flux, 20 min; stronger effect = lower value; B-score at 10 µM; 310,000 tested, 1.1% active; AID 2156;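 active means fluorescence ratio B-score at most minus 3 library SDs, with starting brightness B-score within 2 library SDs, cut at about -5.5 in these data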
A number is an active result; - = inactive; . = no result shown. Sampled rows, rich in hits. Any-hit rate of the full collection: about 1.6%.

SMILES	KCNQ2 pot	KCNQ2 block
CCOc1ccc(CNc2nc3ccccc3n2CCN2CCOCC2)cc1	.	-
COCCN1C(=O)/C(=C/c2ccc(Oc3ccc([N+](=O)[O-])cn3)c(OC)c2)SC1=Nc1ccccc1	-	-6.87
O=C(O)CC(Cc1ccccc1)c1ccc2c(c1)OCO2 (stereo not given)	.	-
Cc1nc2c(C)cccn2c(=O)c1NC(=O)c1cccc2ccccc12	-	-
Cc1onc(-c2c(F)cccc2Cl)c1C(=O)OCC(=O)NC(c1ccccc1)c1ccccc1	-	-5.6
Cc1cc(C)nc(N/N=C/c2ccccc2Cl)n1	-	-
Cc1ccc(S(=O)(=O)NCc2cn3c(C)csc3n2)cc1	-	-
Cc1ccc(CNC(=O)NC2CCCCC2)cc1	-	-
CCOc1cc(CNCc2ccccn2)cc(Cl)c1OCC	.	-
CN(C)CCOc1ccc(C(C)(C)c2ccccc2)cc1	.	-
COCCN(C(=S)Nc1ccc(OC)cc1)C(C)c1cccs1 (stereo not given)	-	-
C=CCn1c(COc2ccc(Cl)cc2)nnc1SCC(=O)N/N=C/c1cccc(O)c1	-	-
Cc1cc(C)c(-c2cc(NC(=O)CSc3n[nH]c(N)n3)n(-c3ccccc3)n2)cc1C	-	-6.9
Cc1ccc(N(CCCCN2C(=O)c3ccccc3C2=O)C(=O)c2ccc(Cl)s2)cc1	.	-
CCCOCc1ccc(O)c2ncccc12	-	-
CCOC(=O)C1=C(C)NC(C)=C(C(=O)OCC)C1/C=C/c1ccccc1OC	-	-
CN(C)C(=O)c1c2c(nc3ccccc13)-c1ccccc1CC2	-	-6.1
S=C(Nc1ccccc1Cl)N1CCCC(c2ccccc2)=N1	-	-6.5
Cc1ccc(NC(=O)NCC2CCN(Cc3cccc(Cl)c3)CC2)c(Cl)c1	6.5	-
COc1ccccc1C(c1nnnn1CCc1ccccc1)N1CCN(c2ccccc2)CC1 (stereo not given)	.	-
O=C1C2C3C=CC(C3)C2C(=O)N1CCN1CCN(Cc2ccc([N+](=O)[O-])cc2)CC1 (stereo not given)	.	-
CC(=O)N(CCC(Cc1ccccc1)c1ccc2c(c1)OCO2)Cc1ccc(Cl)cc1 (stereo not given)	-	-10
COc1cc(NC(=O)CCn2c(=S)oc3ccccc32)cc(OC)c1OC	.	-
CC(=O)c1ccc(NC(=S)N2CCCC(CO)C2)cc1 (stereo not given)	13	-
Cc1ccc(C(=O)NC(=S)Nc2ccccc2N2CCOCC2)cc1C	-	-6.1
SMILES	KCNQ2 pot	KCNQ2 block
COc1ccc(C2c3c(oc4ccc(Cl)cc4c3=O)C(=O)N2CCN2CCOCC2)cc1 (stereo not given)	-	-6.63
CC(C)CCN(CC(=O)NCc1ccc(F)cc1)S(=O)(=O)c1ccccc1F	.	-
COc1cc(/C=C2\SC(=Nc3ccccc3)N(Cc3ccco3)C2=O)ccc1OC(C)C(=O)O (stereo not given)	.	-
CCOC(=O)C1(c2ccccc2)NC(c2ccccc2C)C2C(=O)N(c3ccc4c(c3)OCO4)C(=O)C21 (stereo not given)	-	-7
COc1ccc(Oc2cnc3ccccc3n2)cc1	-	-6
CCOC(=O)c1nnc(-c2ccc(C)cc2)nc1Oc1ccc(Cl)cc1Cl	-	-6
CCCCn1c(N)c(N(CCOC)C(=O)CSc2nnc(-c3ccc(F)cc3)n2N)c(=O)[nH]c1=O	.	-
O=C(Nc1nc(-c2ccccc2)cs1)c1ccc(N2CCOCC2)c([N+](=O)[O-])c1	-	-7.8
CNC(=O)c1cc(C(=O)c2ccc(Cl)cc2)c(Br)[nH]1	.	-
COc1ccccc1C(C)NC(=O)c1ccccc1SCC(=O)N1CCCC1 (stereo not given)	.	-
CSCC[C@H](N)C(=O)N1CCC(C(=O)N[C@H](C)C(=O)NC(C)c2ccccc2)CC1 (stereo not given in full)	-	-
Cc1ccc(CC(CC(=O)O)C(=O)NCc2ccccc2)cc1 (stereo not given)	.	-
Cc1c(CCOC(=O)C23CC4CC(CC(C)(C4)C2)C3)sc[n+]1CC(=O)c1ccccc1	-	-6.5
COC(=O)c1ccccc1NC(=O)CSc1nnnn1CC(=O)O	-	-
COc1ccc(C(=O)NC(C)c2cnn(-c3ccccn3)c2C)o1 (stereo not given)	.	-
c1cnc(SCCOc2cccc3ccccc23)nc1	.	-
COc1ccc(CCN2CCCC(CN(C)Cc3cc(OC)ccc3OC)C2)cc1 (stereo not given)	-	-
CCCCCCN1C=CC=C/C1=C\C=C(C#N)C#N	.	-
Cc1ccc(NC(=O)C2CCCN2C(=O)OCc2ccccc2)cc1F (stereo not given)	-	-
S=C(NCc1cccs1)Nc1ccccc1	-	-
Cc1ccc(Nc2cc(C)nc(NCc3ccccc3)n2)cc1	.	-
CC1(C)CC(=O)C(C2=NC3(CCCCCC3)Cc3ccccc32)=C(O)C1	-	-5.8
COc1cccc(CNS(=O)(=O)c2ccc3c(c2)N(C(C)=O)CCO3)c1	.	-
CCn1c(-c2cc(-c3ccccc3OC)nc3ccccc23)n[nH]c1=S	-	-7.18
Cc1cc(C(C)(C)C)oc1C(=O)N(CC(=O)NC1CCCC1)c1ccc(F)cc1	.	-
SMILES	KCNQ2 pot	KCNQ2 block
CCOC(=O)C1=C(C)NC(C)=C(C(=O)OCC)C1c1ccccc1/C=C/C(=O)OC(C)(C)C	-	-6.7
O=C(COn1nnc2ccc(Cl)cc21)NC12CC3CC(CC(C3)C1)C2	-	-6.1
CCOc1ccc(S(=O)(=O)N(C)c2ccc(OCC(=O)NCCc3ccc(OC)cc3)cc2)cc1	.	-
COC(=O)[C@H](C)NC(=O)Nc1cccc(Br)c1	.	-
O=C(CSC1=NS(=O)(=O)c2cc(F)ccc2N1)Nc1ccccc1	.	-
CC1CCN(CCCNC(=O)c2ccc3c(=O)n(Cc4ccc(Cl)cc4)c(=S)[nH]c3c2)CC1	-	-5.9
CC1(C)CC(=O)C(C(C2=C(O)CC(C)(C)CC2=O)c2cccs2)C(=O)C1 (stereo not given)	6.2	-
COc1ccc(C(=O)O)cc1S(=O)(=O)NC(C)C	.	-
Brc1csc(/C=N/Nc2nc3ccccc3s2)c1	-	-
CN1CCC(OC(=O)c2ccc(Br)cc2)CC1	-	-
COc1cccc(NC(=O)N(Cc2ccco2)C(C)c2cccs2)c1 (stereo not given)	-	-
CCC(CC)C(=O)Oc1c(Sc2ccccc2[N+](=O)[O-])c(C)nn1C(C)(C)C	-	-6
N#CCC(=O)Nc1ccc(C(=O)OCC(=O)N(C2CCCCC2)C2CCCCC2)cc1	-	-
COc1ccc(CCNCc2cc3ccc(C)cc3[nH]c2=O)cc1OC	-	-
Cc1ccc(-c2csc(NC(=O)c3cc([N+](=O)[O-])ccc3N3CCOCC3)n2)cc1	.	-
Cc1cccc(-n2ncc3c2CCCC3NC(=O)CCc2cccnc2)c1C (stereo not given)	.	-
O=[N+]([O-])c1ccc(S(=O)(=O)N2CCN(Cc3ccco3)CC2)cc1	-	-
C=C(C)COc1ccc(-c2ncncc2Oc2ccc(OC)cc2)c(O)c1	-	-5.8
CCC1CCCCN1C(=O)COc1c(Br)cc(Br)c2cccnc12 (stereo not given)	-	-7.77
Cc1cccc(C)c1NC(=O)c1nc(S(=O)(=O)Cc2ccccc2)ncc1Cl	.	-
COc1ccccc1CNC(=O)Cn1cc(Br)ccc1=O	-	-
